Most compounds without a hit are left out; they make up all but 28% or so of the library.
CYP2C9 inhib – blocks human cytochrome P450 2C9; P11712; CYP2C9 Supersomes, luciferin-H conversion, luminescence; inhibition, % at 5 µM; 20% of 96,000 active; AID 777;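 active = blocking of liver enzyme CYP2C9 beyond about 50% at 5 µM, limit read from the data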
Target sequence (P11712 whole entry, looked up): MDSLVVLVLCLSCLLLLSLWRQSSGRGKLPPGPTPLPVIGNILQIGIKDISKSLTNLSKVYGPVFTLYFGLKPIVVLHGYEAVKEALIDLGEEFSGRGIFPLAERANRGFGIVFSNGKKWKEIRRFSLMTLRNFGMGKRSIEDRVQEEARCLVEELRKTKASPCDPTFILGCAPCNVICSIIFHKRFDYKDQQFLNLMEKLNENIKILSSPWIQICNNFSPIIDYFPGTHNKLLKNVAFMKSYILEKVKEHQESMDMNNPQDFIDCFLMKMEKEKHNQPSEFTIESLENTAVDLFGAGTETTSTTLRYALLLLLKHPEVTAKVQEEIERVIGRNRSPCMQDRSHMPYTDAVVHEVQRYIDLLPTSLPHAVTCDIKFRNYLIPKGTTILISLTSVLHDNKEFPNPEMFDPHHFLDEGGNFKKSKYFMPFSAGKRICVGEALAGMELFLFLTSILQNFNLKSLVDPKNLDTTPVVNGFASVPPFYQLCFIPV
PLK1 inh – PLK1 (human) kinase inhibition | 0.53% of 97,000 active | recombinant PLK1 kinase, TR-FRET peptide phosphorylation | inhibition, % at 10 µM;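 active = inhibition of 50% or more in the single-concentration screen; inactive = inhibition below 50%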
PLK1 PBD inh – blocks phosphopeptide binding to human Plk1 polo box domain; P53350; Plk1 PBD phosphopeptide binding, fluorescence polarization; inhibition, %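 (tested at about 20 µM)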; 0.13% of 97,000 active; in the data active = inhibition above about 34%, passing the limit was not always enough
CYP2C9 activ – CYP2C9 (human) activation; recombinant CYP2C9, luciferin-H conversion, luminescence; stronger effect = higher value; factor 1 = untreated enzyme, 0 = blocked; activation factor at 5 µM; 1.4% of 96,000 active; P11712; AID 1024;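 active = activation factor of 2 or more for CYP2C9 at a 5 µM dose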
CYP2C19 act – increases human CYP2C19 enzyme activity; P33261; recombinant CYP2C19, luciferin-H EGE luminescence; stronger effect = higher value; 0 = fully inhibited enzyme, 1 = untreated enzyme; activation factor at 5 µM; 96,000 tested, under 10 active; AID 1025;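 active = activation factor of at least 2 at 5 µM in the primary screen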
CYP2C19 inh – human CYP2C19 inhibition. AID 778. 21% of 96,000 active. inhibition, % at 5 µM. P33261. CYP2C19 Supersomes, luciferin-H EGE luminescence, 30 min;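 active = CYP2C19 inhibition above a set limit at 5 µM in the primary screen, cut at about 50% in these data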
Of the large screens only hits and unclear results are named; the others gave an inactive call.

CCSc1ccccc1C(=O)NCc1ccco1	none
COc1cccc2cc(C(=O)CC3(O)C(=O)N(Cc4ccccc4)c4ccccc43)c(=O)oc12 (stereo not given)	none
CCNC(=O)N1CCOCC1	none
CCCc1cc(C(=O)Nc2ccccc2SC)no1	CYP2C9 activ 4 (no result: PLK1 inh, PLK1 PBD inh)
CCOC(=O)CC(=O)CSc1nc(C)cc(C)c1C#N	CYP2C19 inh 69.8
O=C(Nc1ccc(Cl)cc1)OCCn1nnnc1C(c1ccccc1Cl)N1CCOCC1 (stereo not given)	CYP2C9 inhib 54
CCn1ccnc1C(O)c1cccc(OC)c1 (stereo not given)	CYP2C19 inh 51.9
Cc1ccccc1NS(=O)(=O)c1cc(C(=O)NCCC2=CCCCC2)ccc1C	none
CCCCN(Cc1ccco1)C(=O)c1cc2c(=O)[nH]c3ccc(C)cc3c2s1	CYP2C9 inhib 72, CYP2C19 inh 50
Cc1cccc(-c2cc(C(=O)Nc3ccc4c(c3)OCCO4)c3ccccc3n2)c1	CYP2C9 inhib 60
CN(Cc1ccccc1)c1oc(COc2ccccc2F)nc1C#N	CYP2C9 inhib 99, PLK1 inh 69, CYP2C19 inh 100
O=C(c1coc(=O)c2ccccc12)N1CCN(Cc2ccccc2)CC1	CYP2C19 inh 55
Cc1cccc(C(=O)NC2CCN(C(=O)N3CCOCC3)CC2)c1	none
CN1C(=O)CSc2ccc(NC(=O)NCc3cccnc3)cc21	CYP2C9 inhib 72, CYP2C19 inh 56
CCCc1c(C)c2ccccc2[nH]c1=O	none
Cc1ccc(NC(=S)NCC2CCCO2)cc1 (stereo not given)	none
O=c1cc(-c2ccccc2)nc2nc(-c3ccco3)[nH]n12	CYP2C9 inhib 52
CCNc1nc(SC(C)C(=O)OC)nc(N2CCOCC2)n1 (stereo not given)	none (no result: PLK1 inh, PLK1 PBD inh)
O=C(CSc1nnc(-c2cccs2)o1)N1CCc2ccccc21	none
Cc1nc2sc(C(c3cccs3)N3CCN(C(=O)c4ccco4)CC3)c(O)n2n1 (stereo not given)	none (no result: PLK1 inh, PLK1 PBD inh)
COC(=O)c1ccc(C2C(C(=O)OCC(C)C)=C(C)N=C3SCCC(=O)N32)cc1 (stereo not given)	CYP2C9 inhib 62.1, CYP2C19 inh 75.5
Clc1ccc(-n2nnnc2CN2CCOCC2)cc1	none
Cc1cc(C(=O)OCc2nnc(-c3ccccc3)o2)c(C)n1-c1ccccc1	CYP2C9 inhib 64 (no result: PLK1 inh, PLK1 PBD inh)
O=C1C(=O)N(CCCn2ccnc2)C(c2cccnc2)/C1=C(/O)c1ccccc1 (stereo not given)	none (no result: CYP2C9 inhib, CYP2C9 activ, CYP2C19 act, CYP2C19 inh)
COC(=O)Cc1[nH]nc2c1C(c1c[nH]c3ccccc13)C(C#N)=C(N)O2 (stereo not given)	CYP2C19 inh 52
CCCN(Cc1cc2cccc(C)c2[nH]c1=O)C(=O)c1cccc(OC)c1	none (no result: CYP2C9 inhib, CYP2C9 activ, CYP2C19 act, CYP2C19 inh)
Clc1ccc(Oc2ncnc3oc(-c4ccccc4)cc23)cc1	none
O=C(c1cccc(Br)c1)N1CCCC1	none
COc1cc2c(cc1OC)C(=S)NC(C)(C)C2	none
CCOC(=O)Cc1cnc(NC(=O)NC(C(=O)OCC)(c2ccccc2)C(F)(F)F)s1 (stereo not given)	CYP2C19 inh 53
O=C1C2C3CC(C(Br)C3Br)C2C(=O)N1c1ccccn1 (stereo not given)	CYP2C19 inh 62.3
O=C(NC(Nc1nc2ccccc2s1)(C(F)(F)F)C(F)(F)F)c1ccccc1	CYP2C9 inhib 91.8, CYP2C19 inh 75.9
COc1cc(C(=O)COC(=O)CNC(=O)C2CCCCC2)cc(OC)c1OC	none
O=C(COc1ccc(S(=O)(=O)NC2CCCCC2)cc1Cl)N1CCN(c2ccccc2)CC1	CYP2C9 inhib 100, CYP2C19 inh 68
CC(SC1=NCCS1)C(=O)Nc1nnc(-c2ccc(Br)cc2)s1 (stereo not given)	CYP2C9 inhib 57

Screens from PubChem BioAssay.
